# According to PubChem BioAssay (NCI):
# The panel holds about 83,000 compounds, 20% with a hit somewhere; the sample as a whole holds those more often.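 Note: values are percent growth. 100 is the growth of untreated cells, values between 100 and 0 indicate rising inhibition; between -100 and 0 indicates cell death.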 A number with no mark means an inactive call. Activity calls are given as the source filed them. The calls were made as follows: active = growth percent below 10; inactive = the rest.
# Tests used:
# Assay in all cases: NCI-60 one-dose screen, 48 h (100 = growth as untreated, 0 = no growth, -100 = all killed)
# Conditions in all cases: 10 µM unless noted
# [1] = tested on: SK-MEL-2 melanoma
# [2] = tested on: SN12C renal
# [3] = tested on: UO-31 renal
# [4] = tested on: TK-10 renal
# [5] = tested on: ACHN renal
# [6] = tested on: CAKI-1 renal
# [7] = tested on: A498 renal
# [8] = tested on: CCRF-CEM leukemia
# [9] = tested on: MOLT-4 leukemia
# [10] = tested on: EKVX NSCLC
Structure (SMILES),growth [1],growth [2],growth [3],growth [4],growth [5],growth [6],growth [7],growth [8],growth [9],growth [10]
COc1ccc(-c2cnc3ccnn3c2-c2cc(OC)c(OC)c(OC)c2)cc1,36.9%,42%,48.3%,59.6%,47.3%,46.5%,-5.57% (active),16.3%,–,–
COc1cc2cc(C(=O)Nc3ccccc3)c(N)nc2cc1OC,-62% (active),49.1%,5.81% (active),-48% (active),-0.0696% (active),-13.8% (active),52.4%,-21.7% (active),-44.6% (active),–
COc1ccc(NC(=O)C2c3ccccc3C(=O)N(CC(C)C)C2c2cccs2)cc1 (stereo unspecified),102%,92.1%,108%,97.8%,97.3%,92.2%,86.7%,92.7%,98.6%,–
O=C(/C=C/c1ccccc1)C(Br)C(Br)c1ccccc1 (stereo unspecified),40.9%,41.4%,-88.1% (active),-31.1% (active),-65.9% (active),-44.4% (active),85.1%,-41.4% (active),-25% (active),–
COc1cccc(NC(=O)[C@H](C(C)C)n2c(=O)[nH]c3ccccc3c2=O)c1,101%,105%,101%,105%,104%,97.6%,114%,94.8%,96.8%,–
COC(=O)c1cc2oc(/C=N/NC(=O)c3cc4oc(-c5cccc(C(F)(F)F)c5)cc4[nH]3)cc2n1Cc1ccccc1,107%,104%,–,86.3%,106%,–,85.8%,-26% (active),77.8%,117%
CC(COC(=O)c1ccccc1)N1CC2CCC(C1)O2 (stereo unspecified),107%,99.8%,86%,111%,104%,96.5%,89.5%,92.7%,100%,–
Cc1cc(N=Nc2ccc(-c3ccc(N=Nc4ccc(O)c(C(=O)O)c4)cc3)cc2)c(N)c(N=Nc2ccc(C(=O)O)cc2)c1N,91.8%,91%,76.9%,134%,80.3%,86%,101%,–,90.1%,–
CC1=C(C(=O)Nc2ccc(F)cc2)C(c2ccc(C)cc2)C2=C(CC(C)(C)CC2=O)N1 (stereo unspecified),110%,97%,63.2%,109%,94.7%,69.6%,63.7%,82.8%,85%,–
COc1cc(-c2nc(-c3nc4cc(C(=O)c5ccccc5)ccc4[nH]3)cc3c2[nH]c2ccccc23)cc(OC)c1OC,87.3%,89.5%,73.2%,106%,87.2%,84%,105%,57.2%,63%,–
Nc1c(C(=O)Nc2cccc(Cl)c2)sc2ncc(Br)cc12,89.6%,82%,62.2%,57.9%,11.4%,90.6%,96.5%,–,87.4%,–
COc1ccc(C(=O)c2c(N)nc3n2CCCC3)cc1OC,103%,109%,84.3%,92.8%,107%,93.9%,98.6%,99.8%,84.1%,–
C/C(=N\OC(=O)Nc1cccc(Cl)c1)c1ccccc1,106%,95%,82.8%,109%,101%,106%,42.8%,89.1%,89.9%,–
O=C(CS)OCC(COC(=O)CS)(COC(=O)CS)COC(=O)CS,40.6%,90.2%,93.5%,113%,93.9%,96.5%,104%,–,3.08% (active),–
CCCCCCCCCCCCCCC(C(=O)OCC)C(=O)OCC,112%,101%,93%,117%,98.3%,90.8%,105%,–,109%,–
O=C(/C=C/c1ccccc1)n1c(-c2ccccc2)nc2ccccc21,112%,101%,89.8%,101%,104%,107%,85.8%,97.8%,99.1%,–
CCCCCCCCCCCCCC[N+](C)(C)CCCCCCCCCCCCCC,67.6%,67.6%,78%,48.3%,57.1%,51.6%,102%,–,51.2%,–
CCCN(CCC)CC(O)COc1ccccc1C(=O)Nc1ccccc1 (stereo unspecified),58%,81.6%,78.1%,111%,77.2%,57.5%,53.9%,71.2%,78%,–
Cc1cc(C)cc(CCCCCCCCCCCCCCCCCC(=O)O)c1,150%,106%,89%,116%,98.9%,100%,106%,–,98.3%,–
CC(C)COC(=O)NC(C)(C)C,93.1%,110%,95.6%,104%,104%,96.4%,120%,–,85.4%,–
NC(=S)N/N=C(/c1cccs1)C1CC1,160%,82.6%,76.2%,124%,83.9%,98.8%,106%,–,29.2%,–
CCOC(=O)c1c(NC(=O)c2ccccc2)sc2c(O)c(CN(CC)CC)ccc12,7.87% (active),24.3%,37.5%,19.8%,29.5%,1.51% (active),-22.7% (active),5.79% (active),14%,–
C=CC[C@]1(O)CC[C@H]2[C@@H]3CCc4cc(O)ccc4[C@H]3CC[C@@]21C,90.6%,96.1%,85.7%,107%,94.5%,103%,97.2%,–,62%,–
COc1cc2c(cc1OC)C(=O)C(Br)CC2 (stereo unspecified),81.6%,44.4%,39.4%,53.7%,42.1%,10.4%,73.6%,3.35% (active),13.3%,–
O=NN(CC(=O)NNc1ccccc1)CC(=O)NNc1ccccc1,77.7%,87%,22%,84.3%,46.4%,36%,107%,30.7%,42.2%,–
CC(C)CC(NC(=O)C(CCCN=C(N)N)NC(=O)OCc1ccccc1)C(=O)NC(CNC(=O)/C=C/c1ccccc1)C(C)C (stereo unspecified),113%,99.6%,93%,107%,91.9%,90%,103%,–,97.5%,–
CC(=O)[C@H]1CC[C@H]2[C@@H]3CC[C@H]4CC=CC[C@]4(C)[C@H]3CC[C@]12C,79.9%,96.1%,83.7%,85.9%,92.4%,72.9%,103%,–,83.9%,–
CCc1ccc(-c2ccc(NC3CCCCCC3)nn2)cc1S(N)(=O)=O,99.3%,101%,102%,93.4%,96.1%,96.6%,107%,–,91.7%,–
N#Cc1c(N)c(C(=O)c2ccc3c(c2)OCCO3)n2c1CCCC2,6.49% (active),42.7%,34.4%,39.9%,39%,4.26% (active),38.8%,30.5%,12.3%,–
COc1ccc(-c2[nH]nc(N)c2-c2cc(OC)c(OC)c(OC)c2)cc1,42.5%,33%,20.4%,34.9%,25.5%,5.73% (active),-8.24% (active),-5.92% (active),-2.96% (active),–
